Out of some 1,900 compounds screened, about 250 (13%) were called active. Not shown: some 4% with an inconclusive outcome.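 The calls were made as follows: active = fitted curve reaches 40% rescue activity at or below the top valid dose, in every test run; inconclusive = test runs disagree, some active and some inactive; inactive = every run misses the threshold or moves the wrong way.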 Not all results are given here. Where a call stands in place of a potency, no number is given. Potency and affinity values are given separately.

A short description of this test: suppressors of statin myotoxicity in myotubes, dose response, cell-based, C2C12 myotubes, ATP luminescence, cherry pick (AID 624405).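 Also: myotubes are challenged with simvastatin at 10 µM to lower ATP.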 To be noted: C2C12 myotubes + simvastatin, 48 h, scaled: DMSO wells 0, geranylgeraniol wells 100; series mostly up to 19.5 µM.
Regarding `O=C(O)c1ccc(C(=O)c2ccc3c(c2)C(=O)N(Cc2ccco2)C3=O)cc1`, the result was inactive.
With `Cc1noc(C)c1S(=O)(=O)Nc1ccc2c(c1)C(=O)N([C@H](C)CO)C[C@H](C)[C@@H](CN(C)C(=O)Nc1cccc3ccccc13)O2` the entry was “inactive”; with `COc1ccc(C#Cc2cnc3c(c2)C(=O)N([C@@H](C)CO)C[C@H](C)[C@H](CN(C)C(=O)Nc2cccc(OC)c2)O3)cc1`, “inactive”.
In the case of `C[C@H](CO)N1C[C@H](C)[C@@H](CN(C)Cc2ccc(C(=O)Nc3ccccc3N)cc2)Oc2ccc(NC(=O)Nc3cccc4ccccc34)cc2C1=O` it was “inactive”; in that of `COc1ccc(NC(=O)Nc2ccc3c(c2)C(=O)N([C@@H](C)CO)C[C@H](C)[C@H](CN(C)Cc2ccc(C(F)(F)F)cc2)OCCCC[C@@H](C)O3)cc1`, “inactive”.
With `COc1ccc(N=Cc2sc(O)c3ccccc23)cc1` the entry was “inactive”; with `C[C@@H]1CN([C@H](C)CO)C(=O)c2cc(C3=CCCCC3)cnc2O[C@H]1CN(C)Cc1ccccc1F`, “inactive”; with `Cn1c(CCN2CCCCC2)nc2cc(NC(=O)Nc3ccccc3)ccc21`, “inactive”.
For the molecule `CC(C(=O)N1CCCc2ccccc21)N1C(=O)c2ccccc2C1=O` (centres undefined), the result was inactive.
For the molecule `CCN(CC)C(=O)c1ccc(NS(=O)(=O)c2ccccc2)cc1`, the outcome was inactive.
`NNC(=O)COc1cccc2cccnc12`: the outcome was inactive.
In the case of `O=c1[nH]c(Nc2ccccc2Cl)cc2ccccc12` it was “inactive”; in that of `CC(C)(C)C(=O)COC(=O)CNC(=O)c1ccc(Oc2ccccc2)cc1`, “inactive”.
Consider `C[C@@H]1CN([C@H](C)CO)C(=O)Cc2cc(N(C)C)ccc2O[C@@H]1CN(C)Cc1ccc(Cl)c(Cl)c1`, for which the result was inactive.
With `Cc1ccc(S(=O)(=O)Nc2ccc3c(c2)CC(=O)N([C@H](C)CO)C[C@@H](C)[C@H](CN(C)Cc2ccc(Cl)c(Cl)c2)O3)cc1` the entry was “inactive”; with `C[C@@H]1CN([C@H](C)CO)C(=O)Cc2cc(NS(C)(=O)=O)ccc2O[C@@H]1CN(C)Cc1ccc(Cl)c(Cl)c1`, “inactive”.
As to `Cc1ccc(S(=O)(=O)Nc2ccc3c(c2)CC(=O)N([C@@H](C)CO)C[C@@H](C)[C@H](CN(C)Cc2ccc(Cl)c(Cl)c2)O3)cc1`, the outcome was inactive.
With `C[C@@H]1CN([C@H](C)CO)C(=O)Cc2cc(NS(=O)(=O)c3ccc(Cl)cc3)ccc2O[C@H]1CN(C)Cc1ccc(Cl)c(Cl)c1` the entry was “inactive”; with `Cc1ccc(S(=O)(=O)Nc2ccc3c(c2)CC(=O)N([C@@H](C)CO)C[C@@H](C)[C@@H](CN(C)Cc2ccc(Cl)c(Cl)c2)O3)cc1`, “inactive”; with `C[C@H]1CN([C@@H](C)CO)C(=O)Cc2cc(N(C)C)ccc2O[C@@H]1CN(C)Cc1ccc(Cl)c(Cl)c1`, “inactive”.
With `Cc1ccc(S(=O)(=O)Nc2ccc3c(c2)CC(=O)N([C@H](C)CO)C[C@@H](C)[C@@H](CN(C)Cc2ccc(Cl)c(Cl)c2)O3)cc1` the entry was “inactive”; with `C[C@H](CO)N1C[C@H](C)[C@@H](CN(C)C(=O)Nc2ccc(C(F)(F)F)cc2)OCCCC[C@H](C)Oc2ccc(NC(=O)Nc3cccc4ccccc34)cc2C1=O`, “inactive”; with `CC(=O)c1ccc(NC(=O)c2cc(-c3cccs3)on2)cc1`, “inactive”.
With `C=C[C@@H]1c2c(F)cccc2N(S(=O)(=O)c2ccc(C)cc2)[C@H](c2ccc(C(=O)OC)cc2)C1(C#N)C#N` the entry was “inactive”.
On to `Cc1noc(C)c1NC(=O)N(C)C[C@@H]1OCCCC[C@@H](C)Oc2ccc(NS(=O)(=O)c3cn(C)cn3)cc2C(=O)N([C@H](C)CO)C[C@@H]1C`, for which the outcome was inactive.
With `C[C@@H]1CN([C@H](C)CO)C(=O)Cc2cc(NC(=O)Cc3cn(C)c4ccccc34)ccc2O[C@H]1CN(C)Cc1ccc2c(c1)OCO2` the entry was “inactive”; with `Cc1ccc(-c2nc(CS(=O)CC(=O)NC3CCCCC3)c(C)o2)cc1` (centres undefined), “inactive”.
With `C[C@@H]1CN([C@H](C)CO)C(=O)Cc2cc(NS(=O)(=O)c3ccc(F)cc3)ccc2O[C@H]1CN(C)Cc1ccc2c(c1)OCO2` the entry was “inactive”; with `C[C@@H]1CN([C@@H](C)CO)C(=O)Cc2cc(NS(=O)(=O)c3ccc(Cl)cc3)ccc2O[C@H]1CN(C)Cc1ccc2c(c1)OCO2`, “inactive”.
In the case of `C[C@@H]1CN([C@H](C)CO)C(=O)c2cc(NC(=O)CCC(F)(F)F)ccc2O[C@@H](C)CCCCO[C@@H]1CN(C)Cc1ccc(C(F)(F)F)cc1` it was “inactive”; in that of `COc1ccc(Cn2nnnc2C(c2ccccc2OC)N2CCC(C(N)=O)CC2)cc1` (centres undefined), “inactive”.
Regarding `COc1ccc(OC)c(C(c2nnnn2Cc2ccccc2)N2CCN(C3CCCCC3)CC2)c1` (centres undefined), the outcome was inactive.
With `Cc1cnc(-c2nnc(N(C)C(=O)c3cccnc3)s2)cn1` the entry was “inactive”.
As to `C[C@@H]1CN([C@H](C)CO)C(=O)c2cccc(NS(=O)(=O)c3cccs3)c2O[C@@H]1CN(C)S(=O)(=O)c1ccccc1`, the result was inactive.
For `COc1cccc(NC(=O)c2cccc(OC)c2OC)c1`, the outcome was inactive.
In the case of `CCOC(=O)N1CCN(C(=O)CSCC(=O)Nc2nc(-c3ccc4c(c3)OCO4)cs2)CC1` it was “inactive”.
With `CN1C(=O)c2cc(NC(=O)Cc3cccs3)ccc2OC[C@H]2O[C@@H](CC(=O)NCc3ccc(-c4ccccc4)cc3)CC[C@H]21` the entry was “inactive”; with `O=C(CSc1ccc2c(c1)OCCO2)Nc1ccc(Br)cc1`, “inactive”; with `CC(Oc1ccc(Cl)cc1Cl)C(=O)N(Cc1ccco1)C1CCS(=O)(=O)C1` (centres undefined), “inactive”.
With `CS(=O)(=O)N(CCc1ccccc1)CC(=O)N1CCc2ccccc2C1`, the outcome was inactive.
In the case of `O=C(C[C@H]1CC[C@H]2[C@@H](COC[C@@H](O)CN2C(=O)c2cc(Cl)cc(Cl)c2)O1)N1CCc2ccccc2C1` it was “inactive”.
In the case of `Cc1cc(C)c2cc(CN(Cc3ccco3)C(=O)NCc3ccccc3)c(=O)[nH]c2c1`, the result was inactive.
For `COc1ccc(NC(=O)Cn2ccc(C(F)(F)F)n2)cc1S(=O)(=O)N1CCOCC1`, the result was inactive.
Regarding `C[C@@H]1CCCCO[C@H](CN(C)S(=O)(=O)c2ccc(Cl)cc2)[C@@H](C)CN([C@H](C)CO)C(=O)c2cc(NS(C)(=O)=O)ccc2O1`, the outcome was inactive.
In the case of `CCOC(=O)c1c(C)oc2ccc(OCC(=O)C(C)(C)C)cc12` it was “inactive”; in that of `CC(=O)c1cccc(NC(=O)N2CCCC2C(=O)Nc2cc(C)ccc2C)c1` (centres undefined), “inactive”.
In the case of `COc1ccc(C)cc1NC(=O)C1CCCN1C(=O)OCc1ccccc1` (centres undefined) it was “inactive”; in that of `O=C(Nc1ccccc1Cl)N1C[C@H]2[C@@H](c3ccccc31)[C@H](CO)N2Cc1ccccc1`, “inactive”; in that of `C[C@H]1CN([C@@H](C)CO)C(=O)Cc2cc(NC(=O)Nc3ccc(C(F)(F)F)cc3)ccc2O[C@H]1CN(C)Cc1ccc(Oc2ccccc2)cc1`, “inactive”.
As for `C[C@@H]1CCCCO[C@@H](CN(C)Cc2ccc(Cl)c(Cl)c2)[C@@H](C)CN([C@@H](C)CO)C(=O)c2cc(NC(=O)NC3CCCCC3)ccc2O1`, the outcome was inactive.
For `Cc1sc2nc(CN(C(=O)c3cccs3)C3CCCC3)[nH]c(=O)c2c1C`, the result was inactive.
Turning to `C[C@@H]1CN([C@@H](C)CO)C(=O)Cc2cc(NC(=O)Cc3cn(C)c4ccccc34)ccc2O[C@H]1CN(C)Cc1ccc(Cl)c(Cl)c1`, the result was inactive.
Turning to `Cc1ccc(CSc2nnc3nc(C)cc(C)n23)cc1`, the result was inactive.
In the case of `O=C(CSc1ncn(-c2ccccc2)n1)Nc1ccc2c(c1)OCCO2` it was “inactive”; in that of `CCOC(=O)Nc1c(C(=O)OC)[nH]c2cc(OC)ccc12`, “inactive”; in that of `CC(C)CCNc1ncnc2c1cnn2Cc1ccccc1Cl`, “inactive”.
In the case of `Cc1ccccc1S(=O)(=O)N(C)C[C@H]1OCc2ccccc2-c2c(n(C)c3ccccc23)C(=O)N([C@H](C)CO)C[C@H]1C` it was “inactive”; in that of `Cc1cccc(S(=O)(=O)N(C)C[C@H]2OCc3ccccc3-c3c(n(C)c4ccccc34)C(=O)N([C@@H](C)CO)C[C@H]2C)c1`, “inactive”.
With `C[C@H](CO)N1C[C@H](C)[C@@H](CN(C)S(=O)(=O)c2ccccc2)OCCCC[C@H](C)Oc2ccc(N(C)C)cc2C1=O`, the result was inactive.
In the case of `C[C@@H]1CN([C@@H](C)CO)C(=O)c2cc(NC(=O)NC3CCCCC3)ccc2O[C@@H](C)CCCCO[C@H]1CN(C)C(=O)c1ccccc1` it was “inactive”.
Consider `COc1ccc(CN2[C@H](CO)[C@@H]3c4ccccc4N(C(=O)C4CC4)C[C@@H]32)cc1`, for which the outcome was inactive.
`CCC(=O)NCCc1nc2ccccc2n1Cc1ccccc1`: the result was inactive.
With `CCCCn1c(=O)c(-c2ccccc2)c(O)c2ccccc21` the entry was “inactive”.
In the case of `Cc1ccc(OCCCn2c(CO)nc3ccccc32)cc1` it was “inactive”; in that of `CCCCCCN1Cc2ccccc2C1`, “inactive”.
Take `C=C(C)Cn1c(CCCNC(=O)C(C)(C)C)nc2ccccc21`: the outcome was inactive.
On to `CCc1nc2ccccc2n(CCOCCOCCn2c(=O)c(CC)nc3ccccc32)c1=O`, for which the outcome was inactive.
In the case of `CCN1CCCC1CNC(=O)c1c(O)c2c([nH]c1=O)CCCC2` (centres undefined) it was “inactive”; in that of `COCC(C)NS(=O)(=O)c1ccc(C)cc1` (centres undefined), “inactive”.
As for `C[C@H]1CN([C@@H](C)CO)C(=O)Cc2cc(NC(=O)c3ccncc3)ccc2O[C@@H]1CN(C)C(=O)Nc1cccc2ccccc12`, the outcome was inactive.
Consider `C[C@H](CO)N1C[C@H](C)[C@@H](CN(C)S(=O)(=O)c2ccc(Cl)cc2)OCCCC[C@H](C)Oc2ccc(NS(C)(=O)=O)cc2C1=O`, for which the outcome was inactive.
As to `C[C@H](CO)N1C[C@H](C)[C@@H](CN(C)Cc2ccc(Cl)c(Cl)c2)Oc2ccc(NC(=O)Cc3ccccc3)cc2CC1=O`, the outcome was inactive.
In the case of `C[C@H]1CN([C@@H](C)CO)C(=O)c2cc(C3=CCCCC3)cnc2O[C@H]1CN(C)C(=O)c1ccccn1` it was “inactive”; in that of `Cc1cc(NC(=O)c2ccc(N3C(=O)CCC3=O)cc2)no1`, “inactive”.
In the case of `COc1ccc(Cl)cc1C(=O)n1nc(C)cc1C` it was “inactive”; in that of `COc1cc(C)ccc1OCCCOc1cc(C)ccc1Cl`, “inactive”.
In the case of `C[C@@H]1CN([C@@H](C)CO)C(=O)Cc2cc(NC(=O)CCC(F)(F)F)ccc2O[C@H]1CN(C)Cc1ccc(Oc2ccccc2)cc1` it was “inactive”.
`CCc1c(C)sc(NC(=O)c2ccco2)c1C(=O)N1CCCCC1`: the result was inactive.
With `Cc1ccc(-c2nc3ccccc3[nH]2)cc1NC(=O)c1ccco1` the entry was “inactive”.

The record behind these values is PubChem BioAssay AID624405 (Broad Institute, 2012).
